Test results from PubChem BioAssay AID1851 (National Center for Advancing Translational Sciences (NCATS), 2009).
Among all 16,000 compounds or so, about 5,100 (32%) were called active. Another 25% or so got no clear call; they are omitted. Calls come from the whole dose curve; as a rule, active = well fitted curve in the direction sought with a large enough effect; inconclusive = small, poorly fitted or top-dose-only effect, or effect the other way; inactive = no such curve, though single readings can be large or run the other way. The list shows a part of the results. Square brackets hold non-standard residues; d marks the D form. Peptide text beside a SMILES is read from it. * marks the point of attachment. Cbz = O=C(OCc1ccccc1)*

What follows are molecules tested against Cytochrome P450 3A4 (Homo sapiens) (UniProt P08684) (assay: Cytochrome panel assay with activity outcomes). Settings: recombinant CYP, pro-luciferin dealkylation, luminescence, p450-cyp3a4; series mostly up to 57.1 µM.
% is set by controls: 0 for no effect and ±100 for the full control effect.

Chain of Cytochrome P450 3A4 (Homo sapiens) (P08684 whole entry, looked up): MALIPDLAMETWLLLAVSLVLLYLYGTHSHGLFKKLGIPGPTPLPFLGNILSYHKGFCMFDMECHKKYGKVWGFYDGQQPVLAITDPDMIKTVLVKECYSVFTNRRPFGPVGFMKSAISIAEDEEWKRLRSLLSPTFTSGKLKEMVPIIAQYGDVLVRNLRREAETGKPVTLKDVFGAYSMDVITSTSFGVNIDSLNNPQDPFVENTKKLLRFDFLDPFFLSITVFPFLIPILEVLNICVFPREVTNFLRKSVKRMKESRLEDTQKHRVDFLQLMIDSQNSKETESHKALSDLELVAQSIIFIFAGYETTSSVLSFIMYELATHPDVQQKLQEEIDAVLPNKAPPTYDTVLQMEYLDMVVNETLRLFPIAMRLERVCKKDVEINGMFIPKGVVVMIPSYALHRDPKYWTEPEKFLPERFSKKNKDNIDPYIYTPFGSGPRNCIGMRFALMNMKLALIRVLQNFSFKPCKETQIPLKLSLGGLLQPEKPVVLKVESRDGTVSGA

AC50, inactive:
O=c1[nH]c(=S)[nH]nc1Cc1ccccc1
CCOC(=O)CC1NC(=O)c2ccccc21 (centres undefined)
CSCCC(NC=C1C(=O)OC(C)(C)OC1=O)C(=O)O (centres undefined)
CCOC(=O)c1nc2sc(C)c(C)c2c(=O)[nH]1
CC1=C(C(=O)NCCN2CCN(C)CC2)C2(CCC(C)CC2)OC1=O (centres undefined)
Cn1c(-c2ccc(F)cc2)cnc1NCc1ccc(F)cc1
C[C@@H]1O[C@H](O[C@@H]2[C@@H](Oc3cc(O)c4c(c3)O[C@H](c3ccc(O)cc3)CC4=O)O[C@@H](CO)[C@@H](O)[C@H]2O)[C@@H](O)[C@H](O)[C@@H]1O
Cc1noc(C)c1-c1nc(NC2CCNCC2)c2ccccc2n1
O=C1C=C(NCCN2CCOCC2)CC(c2ccccc2)C1 (centres undefined)
O=c1c2ccccc2c(-c2ccccc2)nn1-c1ccc(Cl)c(Cl)c1
CN1CCC(=C2c3ccccc3Sc3ccccc32)CC1
COC(=O)c1ccc(NC(=O)C2CCCCC2C(=O)O)cc1 (centres undefined)
CC(=O)c1cnc2c(C(=O)O)cnn2c1C
Cn1cc(-c2nc3cnc(Oc4ccccc4)nc3n(C)c2=O)c2ccccc21
CSCC[C@H](C=O)NC(=O)[C@H](CC(C)C)NC(=O)[C@H](CC(C)C)NC(C)=O (Ac-Leu-Leu-[dM]-aldehyde)
CCOC(=O)c1ccc(OC(=O)CCCCCN=C(N)N)cc1
O=[N+]([O-])c1ccc(Cl)c(/C=N/N2CCN(Cc3ccccc3)CC2)c1
CO/N=C(\C(=O)N[C@@H]1C(=O)N2C(C(=O)O)=C(COC(C)=O)CS[C@@H]12)c1csc(N)n1
CC(=O)O[C@@H](C)C[N+](C)(C)C
Cc1ccccc1CNc1ncnc2c1ncn2[C@@H]1O[C@@H](CO)[C@H](O)[C@@H]1O
O=C1CCCN1CC(O)CS(=O)(=O)c1ccccc1 (centres undefined)

AC50, active:
COc1ccccc1-c1nc(NCc2ccccc2)c2ccccc2n1 3.98 µM
COC(=O)[C@@]1(Cc2ccccc2)[C@H]2c3cc(C(=O)N4CCCC4)n(Cc4ccc(S(C)(=O)=O)cc4)c3C[C@H]2CN1C(=O)c1ccccc1 3.16 µM
CCOC(=O)c1cnn(CCOC(=O)C(C)(C)C)c1NC(=O)C(C)(C)C 12.6 µM
CCc1nnc(NC(=O)CSc2nc(C3CCCCC3)nc3ccccc23)s1 2.51 µM
c1ccc(-c2ccc(N3CCCC4(CCNCC4)C3)cc2)cc1 12.6 µM
Cc1noc(C)c1-c1nccc(NCc2cccnc2)n1 3.98 µM
O=C(O)c1ccccc1C(=O)NNc1ccc(F)cc1 11.2 µM
O=C(Nc1cnn(Cc2ccc(Cl)cc2Cl)c1)c1cc(-c2cccs2)on1 10 µM
COc1ccc(NC(=O)CSc2nnc(C3CC3)n2-c2ccccc2)cc1 3.16 µM
Cc1nc2ccccn2c1/C(O)=C1\C(=O)C(=O)N(CCCn2ccnc2)C1c1ccncc1 (centres undefined) 11.2 µM
CCc1ccc(CSc2nccn2-c2ccccc2)cc1 14.1 µM
CCOC(=O)N1CCC(NC(=O)CSCc2cnn(-c3ccccc3)c2-n2cccc2)CC1 12.6 µM
C[C@H]1C2=C3C(CC[C@H]4C(OCc5ccc(F)cc5C(F)(F)F)OC[C@](C)([C@@H]34)N(C(=O)OC(C)(C)C)C2)C2COC(=O)OCC21 (some centres undefined) 20 µM
CC(C)[C@H](NC(=O)OCc1ccccc1)C(=O)N[C@H](C=O)Cc1ccccc1 (Cbz-Val-Phe-aldehyde) 6.31 µM
CC1CC2=C(NC(=S)NC2c2ccc(F)cc2)/C(=C/c2ccc(F)cc2)C1 (centres undefined) 5.01 µM
Cc1ccc(CNC(=O)CCc2c(C)nc3ncnn3c2C)cc1 2 µM
CCCNC(=O)OC[C@@H]1O[C@H](CCO/N=C(\C)CCN2CCCc3nc(C)c(C)cc32)C=C[C@@H]1Oc1ccc(OC)cc1 3.98 µM
CC(=O)N1CC(=O)N(OCc2ccccc2)C1c1ccc(Cl)cc1Cl (centres undefined) 10 µM
COc1cc(-c2nnc(COC(=O)c3c4c(nc5ccccc35)CCCC4)o2)cc(OC)c1OC 4.47 µM
CCCCCC(=O)N1CCCC(c2nc(-c3ccc(OC)cc3)no2)C1 (centres undefined) 7.08 µM
O=C(c1cc(C(F)(F)F)cc(C(F)(F)F)c1)N1CCC[C@@]2(CCN(Cc3ccccc3)C2)C1 5.01 µM
COCCNc1ccnc(-c2cccc(NS(C)(=O)=O)c2)n1 25.1 µM
Nc1ccccc1Oc1ncc(C(F)(F)F)cc1Cl 14.1 µM
CN(CCc1ccccn1)c1ccc2c(c1)Cc1ccccc1-2 2.51 µM
COc1ccc(C(=O)Nn2cnc3ccccc3c2=O)c(OC)c1 25.1 µM
N#C/C(=C/c1ccc(N2CCCC2)c([N+](=O)[O-])c1)c1nc2ccccc2[nH]1 2.82 µM

activity, negative = inhibition, inactive:
C/C(=N\O)c1cccc[n+]1Cc1ccccc1 -11.2% [at 11.4 µM]
CCN(CC)c1ccc(N2C(=O)/C(=C\c3cccnc3)SC2=S)cc1 -14.7% [at 2.29 µM]
O=C(CC1(O)CCCCC1)OC1CCCC1 -11.8% [at 11.4 µM]
Cc1cccc(NC2=NC(=S)N(c3ccc(C(=O)O)cc3)C23CCCCC3)c1 10.4% [at 2.29 µM]
Clc1cccc(N/N=C/c2ccc(N3CCOCC3)cc2)c1 -10.2% [at 2.29 µM]
O=C(O)c1ccc(C(=O)c2ccccc2)c(C(=O)O)c1 -42.2% [at 11.4 µM]
CCOc1ccc2c(ccc(/C=C\c3cc(C)c4cccnc4c3O)[n+]2C)c1 -23.9% [at 11.4 µM]
O=C(N/N=C/c1ccc(O)cc1)c1csc2ccccc12 -23.9% [at 11.4 µM]
C#CCOCCCC(=O)O 0.116% [at 11.4 µM]
CC[C@H](Cc1c(I)cc(I)c(N)c1I)C(=O)O -23.4% [at 25.6 µM]
O=C1CCC(c2ccccc2)=NN1c1nc2ccccc2s1 -23.1% [at 11.4 µM]
C[C@]12CC[C@H]3c4ccc(OC[C@H]5CO5)cc4CC[C@H]3[C@H]1CC[C@@H]2O 11.8% [at 11.4 µM]
